A number with no mark means an inactive call. Results filed as inconclusive are left out. Activity calls are given as the source filed them. Unless noted, calls follow the shape of the full dose curve.
Target: Lysosomal acid glucosylceramidase (Homo sapiens) (UniProt P04062)
Test: Glucocerebrosidase-p2 (AID 348; in the data active = potency below about 10 µM; also: potency is read from the fitted curve at half-maximal effect)
Details: purified GBA, blue fluorogenic substrate, 40 min
Method in brief: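 Compounds titrated from 0.6 nM upwards against 0.2 nM enzyme in pH 5.9 citric acid/KH2PO4, taurocholate, tween-20; blue fluorogenic substrate 80 uM, 40 min room temperature, stopped and read Ex 365/Em 440 for AC50.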

Sequence of Lysosomal acid glucosylceramidase (Homo sapiens) (P04062 whole entry, looked up): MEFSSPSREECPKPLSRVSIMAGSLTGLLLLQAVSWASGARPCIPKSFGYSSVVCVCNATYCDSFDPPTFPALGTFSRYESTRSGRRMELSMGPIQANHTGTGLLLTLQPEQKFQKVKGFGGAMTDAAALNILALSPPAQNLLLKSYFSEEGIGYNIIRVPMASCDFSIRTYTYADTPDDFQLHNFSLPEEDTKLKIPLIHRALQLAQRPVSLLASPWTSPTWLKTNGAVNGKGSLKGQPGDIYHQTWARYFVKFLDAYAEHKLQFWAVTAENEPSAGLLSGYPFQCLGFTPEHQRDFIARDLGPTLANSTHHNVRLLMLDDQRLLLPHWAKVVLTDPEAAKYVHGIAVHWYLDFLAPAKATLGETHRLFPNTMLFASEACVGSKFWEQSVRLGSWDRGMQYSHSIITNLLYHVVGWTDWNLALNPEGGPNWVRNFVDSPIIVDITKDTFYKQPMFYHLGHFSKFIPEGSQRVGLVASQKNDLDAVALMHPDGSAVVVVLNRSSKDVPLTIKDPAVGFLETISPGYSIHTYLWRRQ

Structure (SMILES)	Potency [µM]
COc1ccc2[nH]cc(CCNc3ncnc4ccc(-c5cccc(C#N)c5)cc34)c2c1	> 11.4
CCNc1ncc2ncc(=O)n(Cc3ccc(F)cc3)c2n1	> 11.4
COc1ccccc1CNc1nc(-c2ccc(C(=O)N(C)C)cc2)nc2ccccc12	> 11.4
COc1ccc2[nH]cc(CCNc3ncncc3-c3ccccc3C(F)(F)F)c2c1	> 11.4
CN1CCN(c2nc(-c3cccnc3)nc3ccccc23)CC1	> 11.4
CN(C)C(=O)c1ccc(-c2nc(Nc3ccccc3)c3ccccc3n2)cc1	> 11.4
COc1cccc(Cn2c(=O)cnc3cnc(N(C)C)nc32)c1	> 11.4
COc1cccc(-c2nc(NCc3cccnc3)c3ccccc3n2)c1	> 11.4
COCCn1c(=O)c(-c2cccc(C#N)c2)nc2cnc(Oc3cccc(Cl)c3)nc21	> 11.4
CN1CCN(c2nc(-c3ccoc3)nc3ccccc23)CC1	> 11.4
CN(C)c1nc(-c2cccc(NS(C)(=O)=O)c2)nc2ccccc12	> 11.4

Test system: not listed separately
Test: AP1 Signaling Pathway (AID 357; active = well fitted curve in either direction with a large enough effect, not every such curve was filed as active;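 also: ME-180 reporter cells stimulated with EGF at its EC50 level; % is scaled to controls: 0 for no effect and ±100 for the full control effect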)
Details: ME-180 (cervical carcinoma) AP-1-bla reporter, EGF-induced, beta-lactamase ratio, 5 h; at 7.69 µM (top of the series) unless noted
Method in brief: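 In this screen, ME-180 cells in Opti-MEM with 0.5% dialyzed FBS received EC50 EGF and compound titrations for 5 h. AP-1 reporter beta-lactamase was detected via CCF4 ratio, giving AC50 for positive and negative modulators.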

Structure (SMILES)	activity change, negative = inhibition [%]
COc1ccccc1-c1nc(NC2CC2)c2ccccc2n1	-2.64
CCNc1ncc2ncc(=O)n(Cc3ccc(F)cc3)c2n1	-23.6
Cc1ccccc1-c1ccc2ncnc(NCCN3CCOCC3)c2c1	13.8
COc1ccc2[nH]cc(CCNc3ncncc3-c3ccccc3C(F)(F)F)c2c1	3.8
CCNc1ncc2nc(CCc3ccccc3)c(=O)n(C3CC3)c2n1	-7.57
CN1CCN(c2nc(-c3cccnc3)nc3ccccc23)CC1	5.32
CN(C)C(=O)c1ccc(-c2nc(Nc3ccccc3)c3ccccc3n2)cc1	-10.3
COc1cccc(Cn2c(=O)cnc3cnc(N(C)C)nc32)c1	-10.4
COc1cccc(-c2nc(NCc3cccnc3)c3ccccc3n2)c1	-1.11
COCCn1c(=O)c(-c2cccc(C#N)c2)nc2cnc(Oc3cccc(Cl)c3)nc21	-5.9
CN1CCN(c2nc(-c3ccoc3)nc3ccccc23)CC1	6.84
CN(C)c1nc(-c2cccc(NS(C)(=O)=O)c2)nc2ccccc12	11.2

Target: Cytochrome P450 1A2 (Homo sapiens) (UniProt P05177)
Test: p450-cyp1a2 (AID 410); also: potency is read from the fitted curve at half-maximal effect
Details: recombinant CYP1A2, luciferin-ME demethylation, luminescence; series mostly up to 57 µM
Method in brief: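 Inhibition was calculated relative to 57 uM furafylline (full inhibition). The reaction used human CYP1A2 at 20nM with Luciferin-ME at its Km, 100uM, driven by an NADPH-regenerating system for 60 min at room temperature.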

Sequence of Cytochrome P450 1A2 (Homo sapiens) (P05177 whole entry, looked up): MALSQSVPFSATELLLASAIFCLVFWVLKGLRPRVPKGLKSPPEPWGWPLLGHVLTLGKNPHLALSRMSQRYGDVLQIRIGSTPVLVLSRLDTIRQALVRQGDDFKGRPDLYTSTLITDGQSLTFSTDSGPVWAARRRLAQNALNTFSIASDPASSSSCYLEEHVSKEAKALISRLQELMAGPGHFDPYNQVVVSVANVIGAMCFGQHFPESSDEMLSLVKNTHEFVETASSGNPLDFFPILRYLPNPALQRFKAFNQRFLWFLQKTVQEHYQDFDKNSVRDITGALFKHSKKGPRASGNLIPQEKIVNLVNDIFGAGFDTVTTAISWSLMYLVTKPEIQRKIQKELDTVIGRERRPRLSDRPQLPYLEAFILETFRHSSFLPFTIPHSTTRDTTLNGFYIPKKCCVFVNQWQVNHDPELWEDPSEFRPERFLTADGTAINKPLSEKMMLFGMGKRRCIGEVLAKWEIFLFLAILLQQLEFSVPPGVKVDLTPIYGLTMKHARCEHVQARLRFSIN

Structure (SMILES)	Potency
COc1ccccc1-c1nc(NC2CC2)c2ccccc2n1	0.316 µM (active)
COc1ccc2[nH]cc(CCNc3ncnc4ccc(-c5cccc(C#N)c5)cc34)c2c1	2.51 µM (active)
CCNc1ncc2ncc(=O)n(Cc3ccc(F)cc3)c2n1	1 µM (active)
COc1ccc2[nH]cc(CCNc3ncncc3-c3ccccc3C(F)(F)F)c2c1	10 µM (active)
CCNc1ncc2nc(CCc3ccccc3)c(=O)n(C3CC3)c2n1	3.16 µM (active)
CN1CCN(c2nc(-c3cccnc3)nc3ccccc23)CC1	3.16 µM (active)
CN(C)C(=O)c1ccc(-c2nc(Nc3ccccc3)c3ccccc3n2)cc1	0.398 µM (active)
COc1cccc(Cn2c(=O)cnc3cnc(N(C)C)nc32)c1	6.31 µM (active)
COc1cccc(-c2nc(NCc3cccnc3)c3ccccc3n2)c1	0.158 µM (active)
CN1CCN(c2nc(-c3ccoc3)nc3ccccc23)CC1	1.26 µM (active)
CN(C)c1nc(-c2cccc(NS(C)(=O)=O)c2)nc2ccccc12	0.501 µM (active)

Test system: not listed separately
Test: Cell Viability - BJ (AID 421);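 also: potency is read from the fitted curve at half-maximal effect; cells exposed to compound for 40 hours at 37 °C before readout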
Details: BJ fibroblast viability, qHTS
Method in brief: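 Luminescent ATP signal (CellTiter-Glo, 20 min at room temperature) served as the read-out of viable BJ cells after 40 hours of compound treatment. Responses were scaled between DMSO and 100 uM tamoxifen, and AC50 values were obtained by Hill modeling.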

Structure (SMILES)	Potency [µM]
CCCN(CCC)C(=O)SCC	> 92
COc1ccc2nc(N)sc2c1	> 92
ClCCCl	> 92
CCC(O)OC(O)CC (stereo not given)	> 92
C=Cc1ccccc1Cl	> 92
c1ccc2c(c1)c1cccc3ccc4cccc2c4c31	> 92
Cc1cccc([N+](=O)[O-])c1C	> 92
CCCCCCCCO	> 92
CC(C)=CCCC(C)CCO (stereo not given)	> 92
O=[N+]([O-])c1cccc(Cl)c1Cl	> 92
CCO[Si](CCCN)(OCC)OCC	> 92
Clc1cc(Cl)c(Cl)cc1Cl	> 92
CCO	> 92
C=CC(=O)OCCOCCOCCOCCOC(=O)C=C	> 92
Clc1cc(Cl)c(Cl)c(Cl)c1Cl	> 92
CCCCC(CC)CN (stereo not given)	> 92
O=NO	> 92
c1ccc2c(c1)[nH]c1ccccc12	> 92
OCCNCCO	> 92
Nc1ccc(Cl)cc1Cl	> 92
CCC(C)c1ccccc1O (stereo not given)	> 92
CC1=CC(C)(C)Nc2ccccc21	> 92
CN(C)C=O	> 92
Cc1ccc(N)c([N+](=O)[O-])c1	> 92
CCCCOCCO	> 92
CC(=O)OC/C=C(\C)CCC=C(C)C	> 92

— PubChem BioAssay (NCATS)
